For 36 compounds, composite z-score results are on record in PubChem BioAssay.

The structures appear in SMILES notation.

The test system of the assay is XIP peptide (Xip251-270). In words: small-molecule binders of XIP peptide, primary screen, biochemical, small-molecule microarray, fluorescence 635/667 nm, 0.5 µg/mL protein (AID 1183). The following applies: small-molecule microarray binding, fluorescence 635 nm; higher = more signal.
As for `O=C(O)[C@@H]1[C@@H]2C(=O)N(c3ccccc3)C(=O)[C@@H]2C[C@@H]1Sc1ccccc1`, the composite z-score is 0.463.
In the case of `CCOC(=O)C1=CC[C@@H](c2ccccc2F)N(S(=O)(=O)c2ccc(C)cc2)[C@H]1c1ccccc1` it was 0.563; in that of `C=CCN1Cc2ccccc2[C@@H]2OC(c3ccc(OCCCO)cc3)=N[C@]2(CC=C)C1=O`, 0.794.
To `O=C(NCCN1CCOCC1)[C@@H]1c2ccccc2C(=O)N(C2Cc3ccccc3C2)[C@H]1c1ccc(CO)cc1` belongs 0.584.
For `C=CCC(OC(C)=O)[C@@H]1[C@@H](N(Cc2cccc3ccccc23)C(=O)Cc2ccc(OC)cc2)c2cc(OCCCO)ccc2N1C(=O)c1ccc(-c2ccccc2)cc1` (stereo partly specified), the composite z-score stood at 0.309.
Take `CC(C)[Si](C#CCCCC#N)(O[C@H](c1ccccc1)c1cn(Cc2ccccc2)nn1)C(C)C`: the composite z-score turned out to be 0.391.
`NCCCCCCNC(=O)[C@@H]1C[C@@H]2C(=O)N[C@@H](CCCCN)C(=O)N2[C@@H]1c1ccc(O)cc1`: the composite z-score was found to be 0.739.
In the case of `CCN(CC)c1ccc(N2CC=CC34O[C@@H]5/C=C\CCCOC(=O)C5[C@H]3C(=O)N(C(C)CO)[C@@H]4C2=O)cc1` (stereo partly specified) it was 0.213; in that of `CC(C)N1C(=O)C[C@@](C(=O)O)(c2ccc([N+](=O)[O-])cc2)[C@H]1c1ccc(CO)cc1`, 0.916; in that of `CN(C)C(=O)[C@@]1(Cc2ccccc2)N=C(c2ccc(OCCCO)cc2)O[C@H]1c1ccccc1`, 0.444.
In the case of `Cc1ccc(S[C@]2(C(=O)NC(C)C)CC(=O)N(Cc3cc(C(F)(F)F)cc(C(F)(F)F)c3)[C@@H]2c2ccc(CO)cc2)cc1` it was 0.49.
In the case of `COCC(=C=CC[C@H](O)c1ccc(CO)o1)CCO` it was 0.297.
`CCCCCN1CC=CC23O[C@@H]4/C=C\CCCOC(=O)C4[C@H]2C(=O)N(C(C)CO)[C@@H]3C1=O` (stereo partly specified): the composite z-score is 0.106.
In the case of `COc1ccc([Si](C)(C)[C@@H]2[C@@H](CCO)O[C@]3(C(=O)N(Cc4cccc(NC(=O)[C@H](C)O)c4)c4ccccc43)[C@H]2C)cc1`, the composite z-score was determined as 0.755.
With `Cc1ccc(S[C@]2(C(=O)NCc3ccccc3)CC(=O)N(C3CCCCC3)[C@@H]2c2ccc(CO)cc2I)cc1`, the composite z-score turned out to be 0.742.
For the compound `CC(C)c1ccc(NN2C(C(O)c3ccc(F)cc3)C=CC3C(=O)N(c4ccccc4)C(=O)C32)cc1` (stereo unspecified), the composite z-score is 0.774.
To `COC(=O)[C@@]1(Cc2ccccc2)[C@H]2c3cc(C(=O)N4CCCC4)n(CCc4ccccn4)c3C[C@H]2CN1C(=O)c1ccccc1` belongs 0.663; to `CCCN1C(=O)[C@]2(Cc3ccccc31)N=C(c1ccc(OCCCO)cc1)O[C@@H]2c1ccccc1`, 0.763; to `O=C1[C@H]2C=C(I)[C@H](C[C@@H]2OCCOCCO)[C@@]12CO2`, -0.0714.
In the case of `CCCCCCc1nc(Cc2cc(OC)c(OC)c(OC)c2)cc2c1[Si](C(C)C)(C(C)C)OC2` it was 0.0776.
Regarding `COC(=O)C(CC#Cc1ccc2c(c1)[C@]1(C(=O)N2)[C@H](c2ccc(O)cc2)N2[C@H](c3ccccc3)[C@H](c3ccccc3)OC(=O)[C@H]2[C@@H]1C(=O)NC[C@H](O)c1ccccc1)C(=O)OC`, the composite z-score is 0.42.
With `COCCOC(=O)N1C(=O)[C@@]2(c3cc(C#CC4=CCCCC4)ccc31)[C@H](c1ccccc1OCCO)N1[C@H](c3ccccc3)[C@H](c3ccccc3)OC(=O)[C@H]1[C@@H]2C(=O)N1CCN(c2ncccn2)CC1`, the composite z-score amounted to 0.55.
`O[C@@H](Cc1ccccc1)[C@@H](/C=C/C1CC1)N(CC#Cc1ccccc1)Cc1ccccc1Br`: the composite z-score was found to be 0.13.
Regarding `COc1cc2c(cc1O)C=[N+](Cc1sc3ccccc3c1Cl)CC2`, the composite z-score is 0.133.
Consider `COc1ccc(C#Cc2ccc3c(c2)[C@]2(C(=O)N3)[C@H](C(=O)O)[C@H]3C(=O)O[C@H](c4ccccc4)[C@H](c4ccccc4)N3[C@@H]2c2ccc(O)cc2)cc1`, for which the composite z-score is -0.516.
In the case of `Cn1cccc1C(O)C1C=CC2C(=O)N(c3ccccc3)C(=O)C2N1Nc1ccccc1` (stereo unspecified) it was 0.801; in that of `Cc1ccc(F)cc1S(=O)(=O)N[C@@H]1CCN(Cc2ccc(Br)cc2)C1`, -0.192.
Regarding `CC1CC/C=C\[C@H]2OC34C=CCN(Cc5ccccc5)C(=O)[C@H]3N(C(CO)C(C)C)C(=O)[C@@H]4C2C(=O)O1` (stereo partly specified), the composite z-score was -0.555.
As to `CCOC(=O)C1=C[C@@H](C(C)C)N(S(=O)(=O)c2ccc(C)cc2)[C@H]1c1ccc(C(F)(F)F)cc1`, the composite z-score was found to be 0.555.
To `COCCCNC(=O)[C@@]1(Sc2ccc(C)cc2)CC(=O)N(C2Cc3ccccc3C2)[C@@H]1c1ccc(CO)cc1` belongs 0.446; to `C[N+](C)(C)CCCC[C@@H]1NC(=O)[C@@H]2C[C@H](C(=O)NCCCCCCN)[C@H](c3cccc(OCCO)c3)N2C1=O`, 0.771.
To `C=CCC(OC(C)=O)[C@@H]1[C@@H](N(Cc2ccc(-c3ccccc3)cc2)C(=O)c2ccc(-c3ccccc3)cc2)c2cc(OCCCO)ccc2N1C(=O)c1ccc2ccccc2c1` (stereo partly specified) belongs -0.482.
For the compound `CC1CC/C=C\[C@H]2OC34C=CCN(C(C)C)C(=O)[C@H]3N(CCO)C(=O)[C@@H]4C2C(=O)O1` (stereo partly specified), the composite z-score is -0.472.
Regarding `CCCNC(=O)[C@@H]1c2ccccc2C(=O)N(Cc2ccc(OC(F)(F)F)cc2)[C@H]1c1ccc(CO)cc1`, the composite z-score worked out at 0.835.
To `CC(C)NC(=O)[C@@]1(C)c2ccccc2C(=O)N(Cc2ccc(OC(F)(F)F)cc2)[C@H]1c1ccc(CO)cc1` belongs 0.836; to `COc1ccc(CCNC(=O)[C@@]2(Cc3ccccc3I)c3ccccc3C(=O)N(C3CCCCC3)[C@H]2c2ccc(CO)cc2)cc1`, 0.372.
